The results in this text go back to PubChem BioAssay (NCI).

What all share (experiment): NCI-60 one-dose screen, 48 h (100 = growth as untreated, 0 = no growth, -100 = all killed)
The subject of assay [1] is BT-549 breast.
Assay [2] has as its system MDA-MB-435 melanoma.
In assay [3] the test system is SW-620 colon.
In assay [4] the test system is HCT-116 colon.
In assay [5] the test system is HCC-2998 colon.
The subject of assay [6] is KM12 colon.
Assay [7] deals with MCF7 breast.

Where “and” joins values, the source holds several entries; their conditions need not be identical. Equal values may be shown once. The panel holds about 83,000 compounds, 20% with a hit somewhere; the sample as a whole holds those more often.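 Percent growth is the endpoint: 0 to 100 indicates growth inhibition (40 means 60% inhibition), 0 means no net growth, and negative values indicate cell death.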 Calls of active or inactive are those of the source. Rule for the calls: active = growth percent below 10; inactive = the rest.

`O=C(CCl)n1nnnc1Cc1ccccc1`: the growth in assay [1] (10 µM unless noted) is 93.7% (inactive); in assay [2] (10 µM unless noted), 103% (inactive); in assay [3] (10 µM unless noted), 101% (inactive); in assay [4] (10 µM unless noted), 102% (inactive); in assay [5] (10 µM unless noted), 94.6% (inactive); in assay [6] (10 µM unless noted), 116% (inactive).
For `Cc1[nH]c(C(=O)Nc2nc3ccc(NC(=O)CCN)cc3s2)c(Cl)c1Cl`, the growth was 88.9% (inactive) in assay [1] (10 µM unless noted); 91.3% (inactive) in assay [2] (10 µM unless noted); 43.7% (inactive) in assay [3] (10 µM unless noted); 52.3% (inactive) in assay [7] (10 µM unless noted); 59.9% (inactive) in assay [4] (10 µM unless noted); 96.4% (inactive) in assay [5] (10 µM unless noted). Further, the growth in assay [6] (10 µM unless noted) was 90.3% (inactive).
For `COc1ccc(/C=C(\C#N)c2cc3ccccc3[nH]2)cc1`, the growth in assay [1] (10 µM unless noted) is 40.9% (inactive); in assay [2] (10 µM unless noted), -32.6% (active); in assay [3] (10 µM unless noted) it was 9.82% (active); in assay [7] (10 µM unless noted), 13.3% (inactive); in assay [4] (10 µM unless noted), 12.5% (inactive); in assay [5] (10 µM unless noted) it was 39% (inactive). The growth in assay [6] (10 µM unless noted) is 20.4% (inactive).
Consider `Fc1ccccc1-c1cnn2cc(-c3ccccc3)cnc12`, for which the growth is 98.7% (inactive) in assay [1] (10 µM unless noted); 75.6% (inactive) in assay [2] (10 µM unless noted); 92.2% (inactive) in assay [3] (10 µM unless noted); 68.1% (inactive) in assay [7] (10 µM unless noted); 91.3% (inactive) in assay [4] (10 µM unless noted); 92.8% (inactive) in assay [5] (10 µM unless noted). Moreover, the growth in assay [6] (10 µM unless noted) is 59.3% (inactive).
Turning to `CC(=O)/C=C/c1ccc(OCc2ccc(Cl)cc2)cc1`, the growth in assay [1] (10 µM) was 102% (inactive); in assay [1] (100 µM) it was 38% (inactive); in assay [2] (10 µM) it was 94.5% (inactive); in assay [2] (100 µM) it was 23.1% (inactive); in assay [3] (10 µM) it was 104% (inactive); in assay [3] (100 µM) it was 70.4% (inactive). The growth in assay [7] (10 µM) was 94.2% (inactive); in assay [7] (100 µM), 46% (inactive); in assay [4] (10 µM) it was 90.5% (inactive); in assay [4] (100 µM), 46.1% (inactive); in assay [5] (10 µM), 101% (inactive); in assay [5] (100 µM) it was 60.4% (inactive). Moreover, the growth in assay [6] (10 µM) is 93.9% (inactive); in assay [6] (100 µM) it was 35.3% (inactive).
As to `COc1cc(C(=O)c2ccccc2C(=O)O)c(OC)c2c1CCCC2`, the growth was 95.8% (inactive) and 101% (inactive) in assay [1] (10 µM unless noted); 100% (inactive) and 107% (inactive) in assay [2] (10 µM unless noted); 98.2% (inactive) and 106% (inactive) in assay [3] (10 µM unless noted); 95.6% (inactive) and 95.4% (inactive) in assay [4] (10 µM unless noted); 107% (inactive) and 101% (inactive) in assay [5] (10 µM unless noted); 98.7% (inactive) and 104% (inactive) in assay [6] (10 µM unless noted).
On to `CCNC(=O)Oc1ccc(/C(=C(/C)Cc2ccc(OC)cc2)c2ccc(OCCN(CC)CC)cc2)cc1`, for which the growth is 80.5% (inactive) in assay [1] (10 µM unless noted); 40.5% (inactive) in assay [2] (10 µM unless noted); 45.2% (inactive) in assay [3] (10 µM unless noted); 18.3% (inactive) in assay [7] (10 µM unless noted); 30.9% (inactive) in assay [4] (10 µM unless noted); 59.7% (inactive) in assay [5] (10 µM unless noted). The growth in assay [6] (10 µM unless noted) is 62.2% (inactive).
Consider `CC(Sc1ccccc1)C(=O)O` (stereo not given), for which the growth was 96.5% (inactive) in assay [1] (10 µM unless noted); 96.5% (inactive) in assay [2] (10 µM unless noted); 102% (inactive) in assay [3] (10 µM unless noted); 99.5% (inactive) in assay [7] (10 µM unless noted); 88% (inactive) in assay [4] (10 µM unless noted); 120% (inactive) in assay [5] (10 µM unless noted). Also, in assay [6] (10 µM unless noted), the growth is 107% (inactive).
For `CC[C@]1(O)CC2CN(CCc3c([nH]c4ccccc34)C(C(=O)OC)(c3cc4c(cc3OC)N(C=O)[C@H]3[C@@](O)(C(=O)OC)[C@H](OC(C)=O)[C@]5(CC)[C@@H]6C[C@@H]6CN6CC[C@]43[C@@H]65)C2)C1` (stereo not given in full), the growth in assay [1] (10 µM unless noted) is -2.67% (active); in assay [2] (10 µM unless noted), -53.2% (active); in assay [3] (10 µM unless noted), 23.1% (inactive); in assay [7] (10 µM unless noted) it was 12.1% (inactive); in assay [4] (10 µM unless noted) it was -17.5% (active); in assay [5] (10 µM unless noted), 12.2% (inactive). Besides, the growth in assay [6] (10 µM unless noted) is -17.5% (active).
Regarding `COc1ccc(-c2c[nH]c(C(=O)O)c2-c2cc(OC)c(OC)c(OC)c2)cc1`, the growth in assay [1] (10 µM unless noted) was 65.8% (inactive); in assay [2] (10 µM unless noted), -21.3% (active); in assay [3] (10 µM unless noted), 23.6% (inactive); in assay [7] (10 µM unless noted), 24.2% (inactive); in assay [4] (10 µM unless noted), 29.6% (inactive); in assay [5] (10 µM unless noted), 84.6% (inactive). Besides, the growth in assay [6] (10 µM unless noted) was 25% (inactive).
Regarding `CN1CCCc2cc(/C=C3\SC(=S)N(C(Cc4ccc(O)cc4)C(=O)O)C3=O)ccc21` (stereo not given), the growth is 106% (inactive) in assay [1] (10 µM unless noted); 103% (inactive) in assay [2] (10 µM unless noted); 102% (inactive) in assay [3] (10 µM unless noted); 94.5% (inactive) in assay [7] (10 µM unless noted); 106% (inactive) in assay [4] (10 µM unless noted); 93.6% (inactive) in assay [5] (10 µM unless noted). Besides, the growth in assay [6] (10 µM unless noted) was 105% (inactive).
In the case of `Cc1nc2sc(C(=O)Nc3cccc4ncccc34)c(N)c2cc1C(C)O` (stereo not given), the growth in assay [1] (10 µM unless noted) is 79% (inactive); in assay [2] (10 µM unless noted), -8.44% (active); in assay [3] (10 µM unless noted), 59.2% (inactive); in assay [4] (10 µM unless noted), 70.1% (inactive); in assay [5] (10 µM unless noted), 76.5% (inactive); in assay [6] (10 µM unless noted), 59.2% (inactive).
On to `Nc1nc(CSc2n[nH]c(N)n2)nc(Nc2ccccc2)n1`, for which the growth in assay [1] (10 µM unless noted) is 95.7% (inactive); in assay [2] (10 µM unless noted), 94.7% (inactive); in assay [3] (10 µM unless noted) it was 99% (inactive); in assay [7] (10 µM unless noted), 93.3% (inactive); in assay [4] (10 µM unless noted), 105% (inactive); in assay [5] (10 µM unless noted) it was 110% (inactive). In assay [6] (10 µM unless noted), the growth was 98.4% (inactive).
